Source: PubChem BioAssay
Giardia kill: Giardia lamblia killing; Giardia lamblia trophozoite viability; activity change, % at 7.66 µM, hits read low; hit rate 0.15% among 340,000; AID 540267; in the data active = activity change below about -80%; inconclusive = between about -30% and that limit;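 also: parasites exposed to compound for two days anaerobically before the ATP read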
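Media and compound were dispensed first, then trophozoites at 100 cells/well; plates sat 48 hrs at 37 deg C without oxygen before ATP luminescence reagent was added and read after 15-30 min at room temperature.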
IL-1B inflam inh: inhibitors of inflammasome signaling (IL-1 beta secretion); THP-1 LPS/ATP IL-1B secretion, AlphaLISA, 16 h; active compounds read low; activity change, % at 57.5 µM; hit rate 4.7% among 360,000; AID 743279; in the data active = activity change below about -50%; inconclusive = mostly about -30% to -49%
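THP-1 cells pretreated 1 hr with compounds (up to 57.5 uM final), then stimulated with LPS (250 ng/mL final) plus ATP (1.25 mM final); secreted IL-1B measured by AlphaLISA after 16 hr, decreased signal indicating inhibition.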
TDP1 block: TDP1 (human) enzyme inhibition. Q9NUW8. recombinant TDP1, AlphaScreen DNA substrate cleavage. Potency, µM (doses to about 130 µM), most hits filed as inhibitors. hit rate 0.28% among 350,000. AID 485290; also: nearly all actives have a fitted effect of over 40% in size
Target sequence (Q9NUW8 whole entry, looked up): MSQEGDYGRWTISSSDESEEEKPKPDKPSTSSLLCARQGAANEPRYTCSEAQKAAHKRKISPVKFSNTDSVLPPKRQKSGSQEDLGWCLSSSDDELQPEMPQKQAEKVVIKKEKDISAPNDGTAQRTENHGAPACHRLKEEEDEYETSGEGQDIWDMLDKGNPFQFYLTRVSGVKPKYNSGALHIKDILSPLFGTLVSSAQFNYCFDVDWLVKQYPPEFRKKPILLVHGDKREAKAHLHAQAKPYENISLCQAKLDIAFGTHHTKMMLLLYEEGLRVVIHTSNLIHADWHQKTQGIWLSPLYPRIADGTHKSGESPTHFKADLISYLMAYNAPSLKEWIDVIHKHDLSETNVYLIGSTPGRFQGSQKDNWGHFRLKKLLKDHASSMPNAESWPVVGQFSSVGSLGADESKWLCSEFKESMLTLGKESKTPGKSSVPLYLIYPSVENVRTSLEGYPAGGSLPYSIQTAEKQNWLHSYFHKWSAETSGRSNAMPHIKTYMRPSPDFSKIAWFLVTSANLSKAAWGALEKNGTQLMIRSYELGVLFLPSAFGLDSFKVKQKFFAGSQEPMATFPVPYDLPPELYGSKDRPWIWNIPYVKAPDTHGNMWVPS
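Steps: enzyme plus compound, 15 min RT; add biotin/phosphotyrosine-FITC oligonucleotide (15 nM final), react 5 min; add donor/acceptor beads (10 ug/ml final), 10 min; read AlphaScreen. Tdp1 at 1 nM final.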
ELG1 DNA repair: inhibitors of ELG1-dependent DNA repair in HEK293T cells; hit rate 2.3% among 330,000; Potency, µM (highest dose often 46.1 µM), most hits filed as inhibitors; HEK293T ELG1-luciferase reporter, luminescence, 16 h; DNA damage induced by 5-fluorouridine; also: nearly all actives have a fitted effect of over 55% in size
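HEK293T cells expressing luciferase-tagged ELG1 (2,000/well) received 5-Fluorouridine plus compound or DMSO for 16 hr at 37 °C. Luciferase was read by ONE-Glo luminescence after 30 min at room temperature.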
DT40 TDP1 no CPT: qHTS for Inhibitors of human tyrosyl-DNA phosphodiesterase 1 (TDP1): qHTS in cells in absence of CPT; Potency, µM (titrated, usually from 46.2 µM), actives largely listed as inhibitors; DT40 Tdp1-/- hTDP1 cells, no CPT, ATP luminescence, 48 h; hit rate 15% among 420,000; also: nearly all actives have a fitted effect of over 55% in size
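Growth of hTDP1-complemented DT40 Tdp1-knockout cells is measured by ATP luminescence after at least 48 hr compound exposure at 37 °C, with DMSO substituting for the 20 nM CPT used in the parallel screen.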
DT40 TDP1 CPT: growth inhibition of DT40 Tdp1-/-;hTDP1 cells with camptothecin (screen for TDP1 inhibitors); chicken DT40 Tdp1-/-;hTDP1 cells + 20 nM CPT, ATP luminescence, 48 h; hit rate 12% among 420,000; Potency, µM (doses to about 46.2 µM), usual class: inhibitors; also: nearly all actives have a fitted effect of over 55% in size
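Chicken DT40 Tdp1-/- cells complemented with human TDP1, 400 cells/well, exposed to compounds plus 20 nM camptothecin for at least 48 h at 37 C; viability read as ATP content by CellTiter-Glo luminescence.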
Numbers stand for hits; - = inactive; ? = inconclusive; . = no result shown; [ ] = another dose, or the depositor's remark. A selection: hits, their analogues and other compounds. The true share with any hit is near 19%. Unless noted, calls follow the shape of the dose curve; as a rule, active = well fitted curve in the direction sought with a large enough effect; inconclusive = small, poorly fitted or top-dose-only effect, or another doubt; inactive = no such curve, though single readings can be large; an effect the other way counts as inactive or inconclusive.

SMILES	Giardia kill	IL-1B inflam inh	TDP1 block	ELG1 DNA repair	DT40 TDP1 no CPT	DT40 TDP1 CPT
O=C(NCc1ccccn1)c1ccc2c(c1)N(Cc1ccccc1)CCS2	-	-	-	?	?	?
CCc1ccccc1NC(=O)N1CC(C)Sc2ccccc21 (stereo unspecified)	.	.	-	.	?	21µM
Cc1nc(NCc2ccco2)c2oc3ccccc3c2n1	-	-	-	?	10µM	?
CCCCC[C@H](C)N1C[C@@H](COCc2ccccc2)Oc2cc(N3CCC[C@H]3C(N)=O)ccc2S1(=O)=O	.	-	.	.	?	?
COc1cccc(-c2nc(N3CCCCC3)c3ccccc3n2)c1O	-	?	.	.	21µM	26µM
CC(C)CCOc1ccc(CO[C@@H]2[C@H]3OC(C)(C)O[C@H]3O[C@@H]2C(O)CO)cc1 (stereo partly specified)	-	-	.	-	?	?
COc1ccc(CCNC(=O)c2ccc(CNS(=O)(=O)c3cc(C)ccc3C)cc2)cc1OC	-	-	-	20.6µM	?	?
COC(=O)c1sccc1NC(=O)c1c(F)c(F)c(F)c(F)c1F	-	-101.9	.	.	?	?
Cc1ccc(Nc2nc3ccccc3c3nncn23)cc1C	.	.	-	.	16.4µM	8.2µM
CC(=O)c1cc(-c2ccc(F)cc2)n(CCC(=O)NCc2ccc(C)cc2)c1C	.	.	-	.	?	?
CCN(c1ccccc1)S(=O)(=O)c1ccc2[nH]cc(C(=O)NCCOC)c(=O)c2c1	-	-	-	?	?	?
CCc1ccc(NC(=O)Cc2ccc(OC)cc2)cc1	.	.	-	?	.	.
CC(C)Oc1cc(F)ccc1-c1cc(C(=O)NC2CCCCC2)[nH]n1	.	-	.	.	?	21µM
CCC(O)c1cnc(OCc2ccccc2)nc1OCc1ccccc1 (stereo unspecified)	.	-	.	.	18µM	?
COc1cccc(N/C(SCc2cccc([N+](=O)[O-])c2)=C(/C#N)C(N)=O)c1	-	-101.8	-	?	?	?
COc1ccc(C(O)(C(C)C)C(CN2CCOCC2)c2ccccc2)cc1 (stereo unspecified)	-	-	.	?	?	?
CCOc1ccc(Cl)cc1-c1cc(C(=O)NCCc2ccncc2)[nH]n1	.	-	.	.	-	-
Cc1cc(C)c(Cn2c(=O)n(CCC(=O)NCc3ccc4c(c3)OCO4)c(=O)c3ccccc32)c(C)c1	.	.	-	.	-	-
O=C(Nc1ccn(CCCN2CCN(Cc3cccc4ccccc34)CC2)c(=O)n1)OCc1ccccc1	.	?	.	.	18µM	16µM
Oc1[nH]c2ccccc2c1N=Nc1nncc2ccccc12	-	-	-	?	?	?
CCc1ccc(CNC(=O)CSc2cc(=O)n(CC)c3ccccc23)cc1	.	.	-	.	8.2µM	21µM
COc1cc2c(-c3ccc4cc[nH]c4c3)c(-c3ccc(C#N)cc3)oc(=O)c2cc1OC	-	-	-	-	9.2µM	5.8µM
Cc1cc2oc(C(=O)N(Cc3ccco3)Cc3ccccc3Cl)c(C)c2cc1C	.	.	-	.	15µM	?
Cc1cc(C(=O)NCc2ccccc2Cl)c2c(C)nn(-c3ccccc3)c2n1	.	.	-	.	.	.
COc1ccc(CCNC(=O)Cn2nnc(-c3ccc(C(F)(F)F)cc3)n2)cc1OC	.	.	-	.	-	-
SMILES	Giardia kill	IL-1B inflam inh	TDP1 block	ELG1 DNA repair	DT40 TDP1 no CPT	DT40 TDP1 CPT
COc1ccc(CNC(=O)c2cc(-c3ccc(Br)s3)nc3ccccc23)c(OC)c1	.	.	-	.	15µM	?
O=C(c1ccco1)N1CCC2(CCCN(c3ncccn3)C2)CC1	.	.	.	.	-	-
Cc1c(C(=O)N(C)Cc2ccccc2)sc2nc(-c3ccc(F)cc3)cn12	.	.	-	.	?	?
COc1cccc(CNCCSc2nnnn2C)c1OCc1ccc(Cl)cc1Cl	.	.	-	.	23.1µM	16.4µM
O=C(NCC1CCCO1)c1ccc2c(c1)N(Cc1ccccc1)CCS2 (stereo unspecified)	-	-	-	-	-	?
O=C(OCC(=O)N1CCN(C(=O)c2ccco2)CC1)c1cc(-c2ccc(F)cc2)nc2ccccc12	-	-51.4	-	23.1µM	-	-
Cc1ccccc1OCC(=O)NNC(=S)NC(=O)c1ccco1	-	-	-	-	10µM	22µM
CCCCN(CC)c1nc(-c2ccccc2F)nc2ccccc12	.	.	-	.	?	?
O=C(O)CCCCCN1C(=O)C(O)=C(C(=O)/C=C/c2ccccc2)C1c1ccccc1[N+](=O)[O-] (stereo unspecified)	-	-	-	-	-	-
O=c1cc(-c2ccccc2Cl)oc2c(NS(=O)(=O)c3ccccc3OC(F)(F)F)ccc(O)c12	-	-	.	?	?	20.6µM
COc1ccc(Nc2cc3n(c(=O)n2)CCc2cc(OC)c(OC)cc2-3)c(C)c1	-	-	.	?	15µM	?
Cc1c(C(=O)N2CC3CCC2C3)sc2ncnc(NCc3ccco3)c12 (stereo unspecified)	.	.	.	.	-	-
COc1ccccc1C(=O)Nc1ccc2nc(SCC(=O)N(C)C)sc2c1	-	-	-	-	?	-
Oc1[nH]c2ccccc2c1N=Nc1ccccc1Cl	-	-	.	.	-	-
COc1cc(OC)c(NC(=O)c2csc(C)c2)cc1Cl	-	-	-	-	-	?
O=S1(=O)N[C@H](Cc2ccccc2)COc2cc(N3CCN(Cc4ccccc4F)CC3)ccc21	.	-	.	.	16µM	?
CCS(=O)(=O)n1nc(-c2ccco2)nc1NCc1ccc(C(C)C)cc1	.	.	-	.	16µM	?
Cn1ncc2c(Nc3ccccc3Cl)nc(Cl)nc21	-	-	-	-	-	-
Cc1c(C(=O)NC2CCCCCC2)sc2ncnc(NCC3CCCO3)c12 (stereo unspecified)	.	.	.	.	?	-[9.04 µM]
CN(Cc1ccccc1)C(=O)Cn1c(=O)c2cccn2c2cccnc21	-	-	-	-	?	-
CCOc1cc(C(=O)N(Cc2nc(-c3ccc(C)cc3)no2)C(C)C)cc(OCC)c1OCC	.	.	-	.	?	16µM
Cc1cc(C)cc(OCCCOc2cccc3cccnc23)c1	-	-	-	-	16µM	29µM
N#Cc1cc2ccncc2c2ccccc12	.	-	.	.	8.2µM	?
C/C(=N/NC(=O)Cc1cccs1)c1ccco1	-	-	-	-	23µM	?
Cn1c(SCc2ccccc2F)nc2c([nH]c3ccccc32)c1=O	.	.	-	.	?	?
CN(C)c1ccc(CNc2ncnc3sccc23)cc1	-	-	-	-	2.1µM	4.1µM
